SENP8 block-1 – inhibitors of human SENP8 protease; recombinant SENP8, Nedd8 substrate fluorescence; actives 0.64% (n = 360,000); inhibition, % at 20 µM; in the data active = inhibition mostly above about 40%, no sharp cut-off; inactive = mostly below about 27%
Target sequence (Q96LD8 whole entry, looked up): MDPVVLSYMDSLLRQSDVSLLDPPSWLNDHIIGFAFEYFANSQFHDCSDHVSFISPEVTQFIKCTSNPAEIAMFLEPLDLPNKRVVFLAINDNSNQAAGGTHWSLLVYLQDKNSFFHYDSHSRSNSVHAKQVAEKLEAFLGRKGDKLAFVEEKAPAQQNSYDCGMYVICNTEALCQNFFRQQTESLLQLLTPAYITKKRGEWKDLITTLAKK
SENP8 block-2 – inhibitors of human SENP8 protease; purified SENP8, Z-RLRGG-aminoluciferin cleavage, luminescence; inhibition, % at 10 µM; actives 1.2% (n = 330,000); in the data active = inhibition above about 50%
Platelet DG rel – platelet dense granule release activity | human platelet-rich plasma, SFLLRN dense granule ATP release, luminescence | inhibition, %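 (compounds screened at 7.5 µM in platelet-rich plasma)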 | actives 0.22% (n = 300,000);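 active = mean replicate score, as percent of positive control, at or above 50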
SENP7 inh – SENP7 protease inhibition. actives 1.5% (n = 330,000). inhibition, % at 5 µM. recombinant SENP7, Z-RLRGG-aminoluciferin luminescence, 40 min;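 active = inhibition above about 50% at the single test dose, limit read from the data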
SENP6 block – inhibitors of human SENP6 protease | Q9GZR1 | inhibition, % at 10 µM | AID 2599 | actives 1.8% (n = 330,000) | Recombinant SENP6 catalytic domain, aminoluciferin luminescence;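 active = inhibition above about 50% at the single tested dose, limit read from the data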
SENP8 conf – confirmation of human SENP8 protease inhibitors. actives 40% (n = 6,200). inhibition, % at 12.5 µM. shares compounds with SENP7 inh. Recombinant SENP8, Z-RLRGG-aminoluciferin luminescence, 60 min. AID 488912;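 active = mean inhibition across replicates above about 50%, limit read from the data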
SENP6 conf – confirmation of human SENP6 protease inhibitors. shares compounds with SENP7 inh. recombinant SENP6, Z-RLRGG-aminoluciferin luminescence. inhibition, % at 12.5 µM. actives 58% (n = 6,200). AID 488915
SENP7 conf – confirmation of human SENP7 protease inhibitors; inhibition, % at 12.5 µM; recombinant SENP7, Z-RLRGG-aminoluciferin luminescence, 40 min; actives 69% (n = 6,200); shares compounds with SENP7 inh; AID 488917
Casp3 SENP sel – inhibits human caspase-3 in SENP selectivity test; AID 488918; shares compounds with SENP7 inh; actives 60% (n = 6,200); inhibition, % at 12.5 µM; purified caspase-3, Z-DEVD-aminoluciferin luminescence, 60 min;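 active = mean inhibition above about 50%, limit read from the data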
Target sequence (P42574 28-227 limits assumed): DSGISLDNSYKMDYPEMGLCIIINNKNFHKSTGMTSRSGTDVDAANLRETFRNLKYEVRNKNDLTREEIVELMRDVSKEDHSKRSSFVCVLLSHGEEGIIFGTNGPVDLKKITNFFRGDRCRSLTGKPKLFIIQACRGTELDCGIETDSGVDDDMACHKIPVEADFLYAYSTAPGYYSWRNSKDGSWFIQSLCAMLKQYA
SENP luc ctr – interferes with luciferase luminescence in SENP counter-screen | shares compounds with SENP7 inh | Pre-incubated SENP8/Z-RLRGG-aminoluciferin, luciferase luminescence interference | inhibition, % at 12.5 µM | actives 39% (n = 6,200) | AID 488919;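 active = mean inhibition above about 50% when retested at one dose, limit read from the data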
Numbers stand for hits; – = inactive; · = not tested or not shown. Rows were chosen to be rich in hits. Some 2.4% of all compounds tested hit in one or more screens of this group.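 The calls were made as follows, unless noted: active = mean inhibition above about 50% in the one-dose retest (limit read from the data); inactive = the rest.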

SMILES	SENP8 block-1	SENP8 block-2	Platelet DG rel	SENP7 inh	SENP6 block	SENP8 conf	SENP6 conf	SENP7 conf	Casp3 SENP sel	SENP luc ctr
Cc1ccc(-n2[nH]c(C)c(C=NC34CN5CN(CN(C5)C3)C4)c2=O)cc1C	–	–	–	–	–	·	·	·	·	·
CCOC(=O)N1CCN(C(=O)c2cc3c(s2)-c2ccccc2OC3)CC1	–	–	–	–	–	·	·	·	·	·
Cc1nnc(SCC(=O)Nc2c(Cl)cccc2Cl)n(N)c1=O	–	–	–	–	–	·	·	·	·	·
CC(NC(=O)COC(=O)CN1C(=O)c2ccccc2C1=O)c1ccccc1 (configuration not stated)	–	–	·	–	–	·	·	·	·	·
CS(=O)(=O)c1ccc(Nc2nc(C(N)c3ccccc3)cs2)cc1 (configuration not stated)	–	·	·	·	·	·	·	·	·	·
Nc1nc(CCl)nc(N(c2ccccc2)c2ccccc2)n1	–	–	–	–	–	·	·	·	·	·
O=C(O)c1ncc(-c2ccccc2)cn1	–	–	–	–	–	·	·	·	·	·
CN(C)c1ccc(C(=O)N2CCN(C(=O)C3CCCO3)CC2)cc1 (configuration not stated)	–	–	·	–	–	·	·	·	·	·
COc1ccc2cc3cc(C(=O)N4CCCCCC4)oc3nc2c1	–	79	–	87	77	–	82	97	69	–
CCOC(=O)c1cc2cc3ccccc3cc2[nH]1	–	–	–	–	54.4	–	–	–	–	–
COc1ccccc1/C=C/c1nc2ccccc2c(=O)o1	–	·	–	·	·	·	·	·	·	·
CC1CC(NC(=O)N(C)C)N(C)C(=O)N1 (configuration not stated)	–	–	–	–	–	·	·	·	·	·
CN(CC(=O)Nc1ccccc1Br)C(=O)c1cc(S(=O)(=O)N(C)C)ccc1N1CCCC1	–	–	–	–	–	·	·	·	·	·
CSc1ncccc1C(=O)OCC(=O)c1cc(C)n(CC2CCCO2)c1C (configuration not stated)	–	83	–	78	88	92	92	99	93	–
COc1ccc(NC(=O)OC(C)C)cc1	–	–	–	–	55	–	–	71	75	–
c1ccc(-c2nc3ccccn3c2NCc2ccc3c(c2)OCO3)cc1	–	–	–	–	–	·	·	·	·	·
CCCC[n+]1ccc(-c2nc3ccc([N+](=O)[O-])cc3[nH]2)cc1	–	–	–	–	–	·	·	·	·	·
C=CCC1CCCCC12NC(=O)N(c1ccccc1)N2 (configuration not stated)	–	–	–	–	–	·	·	·	·	·
CCCc1cc2c(cc1NC(=O)c1ccco1)OCO2	–	–	–	–	–	·	·	·	·	·
C=CCNC1=C(Cl)C(=O)c2ccccc2C1=O	72	–	–	–	59	–	50	–	–	–
O=C(Nc1cccnc1)c1cc(-c2ccc(Cl)c(Cl)c2)on1	–	–	55.0	76.0	55.4	–	–	–	–	–
O=C(COc1ccccc1)Nc1cc(Cl)ccc1Cl	–	–	–	–	–	·	·	·	·	·
Cc1ccc2cc(/C=N/NC(=O)CN3CCCCC3)c(Cl)nc2c1	–	–	–	–	–	·	·	·	·	·
Cc1ccc(-c2nnc(-c3cccc(Br)c3)o2)cc1	–	–	–	60	74	–	–	–	–	–
Nc1c(Cl)cc2c(c1Oc1ccccc1)C(=O)c1ccccc1C2=O	–	–	–	–	58	–	–	–	–	–
SMILES	SENP8 block-1	SENP8 block-2	Platelet DG rel	SENP7 inh	SENP6 block	SENP8 conf	SENP6 conf	SENP7 conf	Casp3 SENP sel	SENP luc ctr
Cc1c(Cl)cccc1NC(=O)c1ccco1	–	–	–	–	–	·	·	·	·	·
c1ccc([C@H]2CN3C(=N2)Sc2ccccc23)cc1	–	89	·	88	93	93	93	100	88	92
O=[N+]([O-])c1ccc(O)c(/C=N/NC(=S)Nc2ccc(Cl)cc2Cl)c1	–	88	–	57	94	77	85	55	–	–
O=C(Nc1nc2ccccc2[nH]1)C1CCCO1 (configuration not stated)	–	–	–	–	–	·	·	·	·	·
Cc1ccc2nc(-c3ccccc3N)[nH]c2c1	–	90	–	95	93	–	96	102	91	90
COc1cc2c(cc1OC)-c1cc3ccc4c(c3c[n+]1CC2)OCO4	–	–	–	–	50	–	–	–	–	–
O=C(O)c1ccc(CCCc2ccccc2)cc1	–	·	·	·	·	·	·	·	·	·
N#C/C(=C\c1ccccc1)C(=O)Nc1ccccn1	–	–	–	–	–	·	·	·	·	·
O=C(NCc1nc(-c2ccc(C(F)(F)F)cc2)no1)Nc1cc(Cl)cc(Cl)c1	–	–	–	–	–	·	·	·	·	·
O=C(O)c1cc(N=Nc2c(O)[nH]c3ccc([N+](=O)[O-])cc23)ccc1Cl	–	64.8	–	–	54.2	–	–	–	–	–
CCOC(=O)c1sc(NC(=O)c2ccc(C)s2)cc1C	–	–	–	73	–	–	–	71	–	–
O=C(Nc1nnc(SCc2ccccc2)s1)c1cccc([N+](=O)[O-])c1	–	71	–	–	84	68	66	83	53	–
Cc1cc(/C=C2\Cc3ccccc3C2=O)c(C)n1-c1ccccc1	–	65	–	–	–	–	91	97	68	–
Cc1ccc(/C=N/NC(=O)c2ccoc2C)s1	–	74	–	85	88	–	77	95	93	80
CCOC(=O)Nc1nn(-c2ccc(C)cc2)c(=O)c(C#N)c1C	–	–	–	–	–	·	·	·	·	·
COc1cccc(COc2ccc3c(C)cc(=O)oc3c2)c1	–	68	–	71	77	–	75	90	65	62
COc1ccc(C(=O)N=c2sccn2C)cc1	–	–	–	–	–	·	·	·	·	·
Cc1cc(C)c(O)c(-c2cc(C(=O)Nc3cccnc3)[nH]n2)c1	–	–	–	–	68	–	–	73	–	–
COc1ccc(C(=O)COC(=O)c2ccccc2O)c(OC)c1	–	–	·	–	51	51	–	–	–	–
O=C(Nc1ccc2[nH]c(=O)[nH]c2c1)Nc1ccc(F)cc1F	–	–	–	–	–	·	·	·	·	·
COc1ccc(-c2nnc(-c3ccc(OCC(C)C)cc3)o2)cc1	–	–	–	–	–	·	·	·	·	·
O=C1C=C(Nc2ccc(F)cc2)c2ccccc2C1=O	–	72	·	–	82	–	89	–	–	–
CCc1nc2ccc(C(=O)N(C)CCN(C)C)cn2c1N(C)CCC(C)C	–	·	·	·	·	·	·	·	·	·
CC(=O)N1c2ccc(S(=O)(=O)N3CCC(C(=O)NCCc4ccc(Cl)cc4)CC3)cc2CC1C (configuration not stated)	–	–	–	–	–	·	·	·	·	·
CN(C)S(=O)(=O)Oc1ccc(C(=O)Nc2ccc([N+](=O)[O-])cc2)cc1	–	–	–	–	–	·	·	·	·	·
Cc1[nH]n(C2=NCCS2)c(=O)c1N=Nc1cccc(C(F)(F)F)c1	–	–	–	–	74	–	–	–	–	–

Screens from PubChem BioAssay.
